Screens as filed in PubChem.
EBNA-1 inh: blocks EBNA-1 binding to DNA; actives 0.34% (n = 300,000); inhibition, % at 14.8 µM; AID 1950; EBNA-1 DNA binding, fluorescence polarization; in the data active = inhibition above about 28%
PAD4 inh: PAD4 (human) enzyme inhibition | Q9UM07 | recombinant PAD4, RCA probe fluorescence polarization | inhibition, % at 6.36 µM | actives 0.41% (n = 330,000);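 active = percent inhibition above a cutoff equal to the mean of all tested compounds plus 3 SD, cut at about 15% in these data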;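 note: 0% = PAD4 with RCA probe and DMSO and 100% = probe without PAD4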
LYPLA1 counter: LYPLA1 (human) inhibition in PME1 counter-screen; recombinant LYPLA1, FP-Rh probe fluorescence polarization; inhibition, % at 5.9 µM; actives 0.16% (n = 320,000);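 active = inhibition above the mean of all tested compounds plus 3 SD, set per campaign, cut at about 14% in these data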;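 note: inhibitors block serine hydrolase probe labeling of LYPLA1 so polarization falls; 0% = enzyme with DMSO and 100% = wells lacking LYPLA1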
GSTO1 counter: blocks human GSTO1 in RBBP9 counter-screen | AID 1974 | P78417 | recombinant GSTO1, activity-based probe fluorescence polarization | actives 1.1% (n = 300,000) | inhibition, % at 5.96 µM;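 active = inhibition above the campaign mean inhibition plus 3 SD, cut at about 35% in these data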;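 note: 0% = GSTO1-1 with DMSO and 100% = wells lacking GSTO1-1 enzyme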
Target sequence (P78417 whole entry, looked up): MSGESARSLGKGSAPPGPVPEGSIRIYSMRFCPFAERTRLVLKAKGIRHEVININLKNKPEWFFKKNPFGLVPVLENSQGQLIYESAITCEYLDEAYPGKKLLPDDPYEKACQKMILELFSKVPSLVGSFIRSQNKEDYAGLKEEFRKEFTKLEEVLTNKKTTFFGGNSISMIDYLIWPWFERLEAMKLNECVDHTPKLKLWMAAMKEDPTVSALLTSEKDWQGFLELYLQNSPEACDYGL
ZTA DNA inh: blocks Epstein-Barr virus ZTA, an EBNA-1 counter-screen; P03206; ZTA-DNA binding, fluorescence polarization; inhibition, % at 11 µM; actives 0.15% (n = 320,000); AID 2234; in the data active = inhibition above about 33%
Target sequence (P03206 whole entry, looked up): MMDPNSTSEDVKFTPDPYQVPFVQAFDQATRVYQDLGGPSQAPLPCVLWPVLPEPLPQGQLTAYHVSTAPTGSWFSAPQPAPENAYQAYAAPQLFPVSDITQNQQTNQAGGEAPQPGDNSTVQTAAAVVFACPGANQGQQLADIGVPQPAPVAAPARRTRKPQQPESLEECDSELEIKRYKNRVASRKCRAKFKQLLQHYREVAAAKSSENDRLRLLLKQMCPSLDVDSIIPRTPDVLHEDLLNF
LYPLA2 inh: counter-screen for PME1 inhibitors: inhibitors of human LYPLA2; recombinant LYPLA2, FP-Rh probe fluorescence polarization; inhibition, % at 5.9 µM; actives 0.38% (n = 320,000); AID 2177;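 active = inhibition above the screen-wide mean plus 3 SD, limit set per campaign, cut at about 26% in these data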;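 note: 0% = LYPLA2 with DMSO and 100% = wells lacking LYPLA2 enzyme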
Target sequence (O95372 whole entry, looked up): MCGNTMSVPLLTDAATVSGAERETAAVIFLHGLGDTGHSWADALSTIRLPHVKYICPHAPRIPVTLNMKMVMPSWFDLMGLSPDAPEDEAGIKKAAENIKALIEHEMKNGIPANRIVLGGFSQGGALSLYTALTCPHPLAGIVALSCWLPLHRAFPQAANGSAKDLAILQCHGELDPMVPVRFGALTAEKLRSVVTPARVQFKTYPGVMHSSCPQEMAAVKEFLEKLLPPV
GSTO1 confirm: GSTO1 (human) inhibition, confirmation | shares compounds with GSTO1 counter | recombinant GSTO1, probe fluorescence polarization | inhibition, % at 5.96 µM | actives 54% (n = 2,400) | AID 2176;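 active = inhibition above the primary screen's cutoff, its mean inhibition plus 3 SD, cut at about 35% in these data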;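 note: loss of polarization as inhibitors block binding of rhodamine sulfonate ester activity probe; 0% = GSTO1 with DMSO and 100% = wells lacking GSTO1 enzyme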
LYPLA1 confirm: counter-screen for PME1 inhibitors: confirmation of human LYPLA1 inhibitors; shares compounds with LYPLA1 counter; recombinant LYPLA1, FP-Rh probe fluorescence polarization; inhibition, % at 5.9 µM; actives 69% (n = 480);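 active = mean inhibition across replicates above the hit cutoff set in the primary screen, cut at about 15% in these data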;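 note: loss of FP-Rh probe labeling of LYPLA1 seen as lower polarization; 0% = LYPLA1 with DMSO and 100% = wells lacking LYPLA1 enzyme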
LYPLA2 confirm: counter-screen for PME1 inhibitors: confirmation of human LYPLA2 inhibitors; actives 72% (n = 1,100); inhibition, % at 5.9 µM; shares compounds with LYPLA2 inh; recombinant LYPLA2, FP-Rh probe fluorescence polarization;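 active = mean inhibition across replicates above the hit cutoff set in the primary screen, cut at about 26% in these data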;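 note: blocked labeling of the enzyme by serine hydrolase FP-Rh probe lowers polarization; 0% = enzyme with DMSO and 100% = wells lacking LYPLA2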
ZTA inh confirm: EBV ZTA DNA binding inhibition, confirmation. shares compounds with ZTA DNA inh. inhibition, % at 11.1 µM. AID 2361. actives 30% (n = 320). Zta-ZRE DNA binding, fluorescence polarization;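 active = mean inhibition across triplicate runs above the hit threshold derived for the original primary screen, cut at about 33% in these data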;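 note: 0% = Zta with DMSO and 100% = wells lacking Zta protein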
EBNA-1 counter: blocks EBNA-1 DNA binding in ZTA counter-screen | 320 tested, under 10 active | fluorescence polarization | shares compounds with ZTA DNA inh | inhibition, % at 14.8 µM; call rule not given here
PAD4 confirm: PAD4 (human) inhibition, confirmed. shares compounds with PAD4 inh. recombinant PAD4, RCA probe fluorescence polarization. inhibition, % at 6.36 µM. actives 28% (n = 1,200). AID 488796;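 active = mean inhibition across replicates above the hit cutoff set by the earlier primary screen, cut at about 15% in these data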;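 note: inhibitors block active-site labeling by the probe so polarization falls; 0% = PAD4 with probe and DMSO and 100% = probe without PAD4 enzyme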
Starred values were filed as active, the others as inactive; / = no result shown; + = active, no number. In the library only some 1.7% were active in any assay of this set; here they are far more common.

SMILES	EBNA-1 inh	PAD4 inh	LYPLA1 counter	GSTO1 counter	ZTA DNA inh	LYPLA2 inh	GSTO1 confirm	PAD4 confirm	others
O=C(c1ccc2c(=O)n(Cc3ccccc3)c(=S)[nH]c2c1)N1CCOCC1	6.4	3.5	-2.5	13.3	-3.9	1.0	/	/
O=c1cc(-c2cccc([N+](=O)[O-])c2)[nH][nH]1	13.6	52.0*	-1.9	37.9*	-3.5	4.5	9.5	-1.6
CN(C)c1ccc(/C=N/NC(=O)c2cc(-c3ccc4c(c3)OCO4)n[nH]2)cc1	-10.9	0.0	-2.1	-3.9	-5.8	-0.7	/	/
CCCCn1c(NC(=O)c2ccccc2Cl)c(C#N)c2nc3ccccc3nc21	9.2	72.0*	45.3*	94.3*	15.6	58.2*	64.1*	29.2*	LYPLA1 confirm=62.4*;LYPLA2 confirm=0.4
Cc1cc2c(N)cccc2nn1	7.4	120.1*	46.8*	65.3*	23.9	52.1*	109.8*	-2.0	LYPLA1 confirm=2.8;LYPLA2 confirm=45.7*
Cc1ccc(S(=O)(=O)/N=C2/C=C(Sc3ncn[nH]3)C(=O)c3ccccc32)cc1	0.4	39.1*	5.6	96.3*	41.0*	47.0*	88.0*	9.8	LYPLA2 confirm=57.0*;ZTA inh confirm=74.9*;EBNA-1 counter=-9.6
O=C(O)c1ccc(NC2=C(n3nnc4ccccc43)C(=O)c3ccccc3C2=O)cc1	-5.7	17.4*	2.1	53.1*	-9.6	2.9	60.9*	3.4
O=c1[nH]nc(CNc2ccc(O)cc2)c2ccccc12	7.4	55.2*	16.3*	82.1*	-1.9	34.2*	-2.0	2.7	LYPLA1 confirm=5.0;LYPLA2 confirm=5.0
CCN(CC)c1ccc(N=Cc2c(C)[nH]c3ccccc23)cc1	199.3*	25.2*	-2.1	56.2*	188.2*	-3.6	4.8	3.3
N#Cc1ccc(NC(=O)COc2ccc(-n3cnnn3)cc2)cc1	/	-1.1	/	/	/	/	/	/
Cc1ccc(C(=O)c2ccc([N+](=O)[O-])cc2)cc1	-4.0	-1.5	1.7	7.8	7.7	10.5	/	/
Cc1onc(-c2ccccc2Cl)c1C(=O)Nc1nnc(-c2ccc(Br)cc2)s1	4.5	0.2	-7.9	0.8	7.9	-7.2	/	/
COC(=O)c1ccccc1NC1=C/C(=N\S(=O)(=O)c2cccs2)c2ccccc2C1=O	2.5	37.5*	-3.4	78.9*	0.6	8.5	84.1*	35.4*
CCNc1c(NC(=O)COc2ccc(Cl)cc2)c(=O)oc2ccccc12	-7.0	-2.1	0.5	6.6	7.1	-3.3	/	/
CC(C)=CCC1=C(OCC(=O)O)C(=O)c2ccccc2C1=O	5.1	27.6*	1.8	89.0*	10.5	8.0	84.8*	-1.1
COC(=O)CCC(=O)OC1(C)C(=O)C=C2C=C(C3CC3)N(CCCOC(C)C)C=C2C1=O (stereo not drawn)	4.8	29.9*	2.3	58.8*	7.7	4.9	14.8	-6.9
CN(CC(=O)Nc1ccc(Cl)c(C(F)(F)F)c1)C(=O)/C=C/c1cccs1	/	4.7	-10.7	/	-18.7	-5.1	/	/
Cn1c(=O)c2cc(NCc3ccccc3)nnc2n(C)c1=O	25.6	30.5*	19.1*	81.0*	51.5*	25.5	15.5	2.5	LYPLA1 confirm=3.2;ZTA inh confirm=-11.7;EBNA-1 counter=-7.5
O=C1C=C(N2CCOCC2)c2ccccc2C1=O	-4.9	59.7*	43.1*	90.5*	53.9*	67.7*	98.8*	66.2*	LYPLA1 confirm=50.4*;LYPLA2 confirm=79.4*;ZTA inh confirm=68.1*;EBNA-1 counter=-11.4
COc1ccc(-n2[nH]c(C)cc2=O)cc1	-1.7	63.8*	4.1	58.7*	19.4	-5.5	12.8	2.7
N#CCCN(CCC#N)C(=O)C1c2ccccc2Oc2ccccc21	-7.3	100.8*	76.4*	51.9*	-9.3	76.0*	9.7	7.5	LYPLA1 confirm=2.9;LYPLA2 confirm=3.0
CC(C)(C)NC(=O)COC(=O)c1ccc(NC(=O)CC#N)cc1	-5.2	1.1	1.4	-2.4	-5.0	5.4	/	/
CC(=O)N1CCN(CC(=O)Nc2ccccc2Sc2ccc(Cl)cc2)CC1	3.8	0.9	3.6	-0.5	3.6	2.6	/	/
O=C(CNC(=O)c1ccc(Br)cc1)N=Nc1c(O)[nH]c2ccc([N+](=O)[O-])cc12	-3.4	1.3	0.8	19.4	-4.2	15.1	/	/
CN1C(=O)NC(c2ccccc2[N+](=O)[O-])C2=C1CCCC2=O (stereo not drawn)	-12.2	102.2*	72.7*	71.2*	4.9	94.1*	37.9*	62.4*	LYPLA1 confirm=28.2*;LYPLA2 confirm=73.8*
SMILES	EBNA-1 inh	PAD4 inh	LYPLA1 counter	GSTO1 counter	ZTA DNA inh	LYPLA2 inh	GSTO1 confirm	PAD4 confirm	others
O=c1[nH]c(Nc2ccc(F)cc2)cc2ccccc12	4.5	43.2*	4.7	66.7*	14.1	6.5	43.6*	16.6*
Cc1nnc(N/N=C/c2ccccc2O)n1N	-6.5	41.4*	0.4	71.7*	-5.7	3.4	31.9	0.6
COc1ccc(-c2cn(Cc3ccc4ccccc4c3)nn2)cc1	5.1	0.1	-2.2	6.0	-13.4	-2.4	/	/
COc1ccc(/C=C(/NC(=O)c2ccco2)C(=O)Nc2ccc(C(=O)O)cc2)cc1	2.9	-2.4	4.0	-1.3	-1.2	4.7	/	/
O=C(C1CCCC1)N1CCN(S(=O)(=O)c2cccc(Cl)c2Cl)CC1	-1.9	2.7	-2.0	34.4	-0.1	0.2	/	/
COc1ccc(Cl)cc1NC(=O)CN(C)C(=O)c1cccc2cccnc12	/	0.4	/	/	/	/	/	/
O=C1CCCC/C1=C\Nc1ccc(O)cc1	-5.7	43.2*	5.5	42.3*	-2.3	8.6	5.9	5.5
O=C1C(Cl)=C(N2CCC(C(=O)O)CC2)C(=O)c2ccccc21	3.5	19.6*	2.0	80.4*	0.9	40.0*	79.1*	15.5*	LYPLA2 confirm=37.3*
O=C1C(Cl)=C(Nc2ccc3cn[nH]c3c2)C(=O)c2ccccc21	-17.2	48.0*	-0.4	82.8*	-9.2	14.9	90.0*	15.3*
